Hit rate of the full screen: of about 13,000 compounds, about 3,200 (25%) showed an effect of 50% or more. The list shows a part of the results.
System: P. falciparum stage V gametocytes
Set-up: BacTiter-Glo ATP luminescence viability of purified stage V gametocytes in 384-well plates, per cent inhibition versus DMSO
Conditions: 48 h, 5 µM; inhibitor

Row | SMILES | % Inhibition [%]
1 | CN(CCO)Cc1cccc(-c2ccc(NC(=O)c3cccc(C#N)c3)cc2)c1 [TCMDC-132671] | -45.65
2 | CCCc1cc(NC2CCN(C)CC2)nc(Nc2ccc(F)cc2)n1 [TCMDC-134004] | 57.16
3 | CC(C)(CNC(=O)[C@@H]1CCCN(Cc2ccc(Cl)cc2)C1)c1nc(-c2ccc(Cl)c(O)c2)c(-c2ccncc2)[nH]1 [TCMDC-141139] | 5.708
4 | Cc1cccc2[nH]c(-c3ccc(-c4ccc(NC(=O)CN5CCN(C)CC5)cc4)cc3)nc12 [TCMDC-136975] | 64.7
5 | O=C(Nc1cccc(C(F)(F)F)c1)Nc1cc(F)c(F)cc1Cl [TCMDC-123779] | 32.47
6 | COc1ccc2nc3cc(Cl)ccc3c(NCCCCN3CCNCC3)c2c1 [TCMDC-137578] | 99.69
7 | CC(C)Cn1c(Sc2ccc(C#N)c([N+](=O)[O-])c2)nnc1-c1ccc(N(C)C)cc1 [TCMDC-135612] | 35.05
8 | CC(C)COc1ccc(Cl)cc1Cc1nc(-c2nc3ccc(CN4CCCC4)cc3[nH]2)co1 [TCMDC-136810] | -7.137
9 | Cl.c1ccc2c(NCCOCCNc3c4ccccc4nc4ccccc34)c3ccccc3nc2c1 [TCMDC-124265] | 121.8
10 | CCCCCc1ccc(NC(=O)Nc2ccc(Cn3ncc(N4CCCNCC4)c(Cl)c3=O)cc2)cc1 [TCMDC-133312] | -21.48
11 | Cc1cc(-c2c[nH]c3ncc(-c4cccc5ncccc45)cc23)ccc1C(=O)O.O=C(O)C(F)(F)F [TCMDC-136377] | 16.5
12 | CCCC(C(CC1CCC(C)CC1)C(=O)NC(CCCNc1ncccn1)C(=O)Nc1nccs1)N(O)C=O (stereo not drawn) [TCMDC-138160] | 11.06
13 | CCN(CCCNc1nc(=S)[nH]c2cc(OC)c(OC)cc12)c1ccccc1 [TCMDC-124446] | 83.33
14 | CCc1cn2c3c(cc(C(=O)N[C@@H](Cc4ccccc4)[C@H](O)CNC4CCOCC4)cc13)N(C)S(=O)(=O)C2 [TCMDC-135394] | 4.179
15 | COc1ccc2ncc(F)c(CCN3CC[C@H](NCc4cc(C#N)c5c(c4)OCCO5)[C@H](O)C3)c2c1 [TCMDC-136207] | -10.98
16 | CCOC(=O)c1cnc2cc(N3CCCC3)c(Cl)cc2c1OCC [TCMDC-131990] | 37.97
17 | CC(CNC(=O)[C@H]1CNCCN1C(=O)CCCc1ccccc1)c1ccccc1 (stereo partly drawn) [TCMDC-141268] | 55.69
18 | Cc1ccc(Cn2c(N3CCC(C(=O)NCc4ccccn4)CC3)nc3ccccc32)cc1 [TCMDC-125442] | 35.66
19 | NC(=O)NC(=O)C=Cc1ccco1 [TCMDC-131644] | -0.9845
20 | CC(C)c1ccc(NC(=O)c2cccc(CN3CCCN(Cc4cccc(C#N)c4)CC3)c2)cc1 [TCMDC-135975] | 18.13
21 | COc1cc(NC(=O)CCCCCCCCN2CCN(C)CC2)c2ncccc2c1 [TCMDC-138212] | 0.271

Row | SMILES | % Inhibition [%]
22 | CCN(CC)CCNc1ccnc2ccc3ccccc3c12 [TCMDC-131800] | 5.083
23 | CC(C)NCc1ccc(-c2ccc(-c3nc4cc(C(F)(F)F)ccc4[nH]3)s2)cc1.O=C(O)C(F)(F)F [TCMDC-132745] | -79.18
24 | CN1CCC(C(=O)N(Cc2ccc(-c3ccc(CNCCc4ccc(S(C)(=O)=O)cc4)cn3)cc2)Cc2cccc(F)c2)CC1 [TCMDC-141507] | 85.53
25 | NC(=O)c1ccccc1OCC(=O)Nc1ccc(-c2cccc(-c3nc4ccc(C(F)(F)F)cc4[nH]3)c2)cc1 [TCMDC-132129] | 71.31
26 | COc1ccc2nccc(NC(=O)C3(O)CCC(NCc4ccc5c(c4)NCCS5)CC3)c2n1 (stereo not drawn) [TCMDC-141406] | 32.7
27 | CCc1ccc(C2CCN(CCCCNC(=O)c3ccc(NC(=O)c4ccc(Cl)cc4)cc3)CC2)cc1 [TCMDC-138351] | 54.3
28 | COc1ccc(NC(=O)[C@H](C)Nc2cc(C)nc(NCC3CCCCC3)n2)cc1 [TCMDC-134922] | -9.943
29 | O=C(c1cc(-c2cccs2)[nH]n1)N1CCN(S(=O)(=O)c2ccc(Cl)s2)CC1 [TCMDC-124701] | 26.12
30 | CC(C)NCc1ccc(-c2ccc(CN3CCCC(c4ccccc4)C3)cc2)c(C(=O)NC2Cc3ccccc3C2)c1 (stereo not drawn) [TCMDC-134700] | 9.317
31 | O=C(Nc1cccc(-c2ccc(CN3CCNCC3)cc2)c1)c1cccc(Cl)c1 [TCMDC-132640] | -31.19
32 | O=C(Nc1ccon1)c1cc(-c2cccnc2)nc2ccc(Br)cc12 [TCMDC-125217] | -5.67
33 | COc1c(C2CCN(CCCCNC(=O)c3oc(-c4ccc(Cl)cc4)cc3CO)CC2)ccc2c1CCCC2 [TCMDC-134829] | -10.73
34 | Clc1ccc(Nc2nc(NCc3ccccc3)nc(N/N=C/c3ccccn3)n2)cc1 [TCMDC-138557] | 107.3
35 | CCOc1ccc(-c2nonc2NC(=O)c2ccccc2OC)cc1OCC [TCMDC-125198] | 87.63
36 | O=C(N[C@@H](Cc1ccccc1)C(=O)NC1CCCCC1)c1ccc(O)c(-c2cccc(C(F)(F)F)c2)c1 [TCMDC-140809] | 50.49
37 | CC(=O)Nc1cccc(CNCc2ccc(-c3cnc(N4CCCC(c5ccccc5)C4)nc3)cc2)c1 (stereo not drawn) [TCMDC-133723] | -4.34
38 | CCN(CC)c1nc(-c2ccccc2)cc(-c2ccccc2)c1C#N [TCMDC-125830] | -26.16
39 | CC(C)(C)C1CCC(C(=O)c2ccc3ccccc3c2O)CC1 (stereo not drawn) [TCMDC-137495] | 11.22
40 | CCCc1nc2c(N3CC(NC(=O)/C=C/c4ccccc4)C3)cccc2n1C1CC1 [TCMDC-134613] | 8.32
41 | Cc1cc(=O)[nH]c(NC#N)n1 [TCMDC-123468] | 11.83
42 | COCCNc1nc(N2CCC(CNC(=O)c3ccc(-c4ccc(C(=O)N(C)C)cc4C)cc3)CC2)nc2cc(OC)c(OC)cc12 [TCMDC-138729] | 5.197

Row | SMILES | % Inhibition [%]
43 | Cc1cc(Nc2cccc(C(F)(F)F)c2)nc2ccc(NC(=O)c3ccc(=O)[nH]c3)cc12 [TCMDC-125286] | -51.61
44 | CCOCCCn1c(=N)c(C(=O)NC(C)c2ccccc2)cc2c(=O)n3cccc(C)c3nc21 (stereo not drawn) [TCMDC-124348] | 9.74
45 | S=C(NCCCCCN1CCC(c2c[nH]c3ccccc23)CC1)Nc1cc(Cl)cc(Cl)c1 [TCMDC-139171] | -46.2
46 | COc1cc2ncnc(Nc3ccc4nc(Cc5ccccc5)[nH]c4c3)c2cc1OC [TCMDC-137180] | -12.69
47 | Clc1ccc2c(NN=Cc3ccccc3)ccnc2c1 [TCMDC-123962] | -43
48 | CC(=O)Nc1cccc(C(=O)Nc2cccc(-c3csc(-c4nc5ccccc5[nH]4)c3)c2)c1 [TCMDC-132398] | -2.258
49 | O=C(NCc1cccc2ccccc12)[C@@H]1CCCN1C(=O)c1ccc(O)c(-c2ccc(Cl)c(Cl)c2)c1 [TCMDC-140876] | 16.61
50 | CN=C(N)c1ccc(NC(=O)Nc2ccc(C(N)=NC)cc2)cc1 [TCMDC-137211] | 3.891
51 | CCN(CC)CCCC(C)Nc1ccnc2[nH]c3ccccc3c12 (stereo not drawn) [TCMDC-131826] | 12.54
52 | CCCCNC(=O)[C@@H]1CCCN1C(=O)c1ccc(O)c(-c2ccc(Cl)c(Cl)c2)c1 [TCMDC-140837] | 7.64
53 | CC(C)n1ncc2c(C(=O)Nc3ccc(C#N)c(Cl)c3)cc(C3CC3)nc21 [TCMDC-125244] | -17.87
54 | c1ccc(-c2cc(NCc3cccc4ccccc34)c3[nH]ncc3n2)cc1 [TCMDC-139455] | 76.18
55 | CC1(C)C=C(c2ccncc2)c2cc(Cl)ccc2O1 [TCMDC-131771] | -9.955
56 | Cc1cccc2nc(-c3cccc(-c4cccc(CNCCc5cccn5C)c4)c3)[nH]c12.O=C(O)C(F)(F)F [TCMDC-132685] | -19.68
57 | c1cncc(-c2cc(N3CCc4ccccc4C3)nc(-c3ccncc3)n2)c1 [TCMDC-125419] | 60.68
58 | COc1ccccc1-c1sccc1C(=O)NC1(c2cc(Cl)cc(Cl)c2)CCCC1 [TCMDC-136461] | -44
59 | O=[N+]([O-])c1cccc(CNCC2CCN(CC3CCCCC3)CC2)c1 [TCMDC-139468] | 9.865
60 | CC(=O)Oc1c(C(=O)C2CCC(C(C)(C)C)CC2)c(OC(C)=O)c2ccccc2c1OC(C)=O (stereo not drawn) [TCMDC-138179] | 0.9625
61 | Cc1nc(N)nc(N)c1OCCCOc1ccccc1Br [TCMDC-131364] | -0.5645
62 | CN(Cc1ccccc1)C1CCN(CCc2c[nH]c3ccc(F)cc23)CC1 [TCMDC-131970] | 10.21
63 | CC1(C)N=C(N)N=C(N)N1c1ccc([N+](=O)[O-])cc1 [TCMDC-124128] | 35.22

Reference: paper PMC4552634, “A New Set of Chemical Starting Points with Plasmodium falciparum Transmission-Blocking Potential for Antimalarial Drug Discovery” (PLoS ONE, 2015)
